An excerpt weighted towards active compounds, which were near 11% of everything screened.
G9a inh: blocks human histone lysine methyltransferase G9a | AID 504332 | G9a H3K9 monomethylation, AlphaScreen, 2 h | 350,000 compounds, 8.8% hits | Potency, µM (series often up to 102 µM), for inactives: top-dose activity, negative = inhibition, usual class: inhibitors; also: % is scaled to controls: 0 for no effect and ±100 for the full control effect; nearly all actives have a fitted effect of over 75% in size
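AlphaScreen detection with an anti-monomethyl H3K9 antibody quantified product after a 2 h room-temperature reaction containing 500 nM biotinylated H3K9 peptide, 20 µM SAM and 20 nM enzyme, which had been preincubated 15 min with compound.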
L3MBTL1 inh: inhibitors of human L3MBTL1. Q9Y468. AlphaScreen L3MBTL1–H3K9me1 peptide binding. Potency, µM (doses to about 57.1 µM), inactives show at the top dose activity, negative = inhibition, usual class: inhibitors. 230,000 compounds, 0.66% hits; also: % is scaled to controls: 0 for no effect and ±100 for the full control effect; nearly all actives have a fitted effect of over 60% in size
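L3MBTL1 50 nM + b-AHA-H3(1-15)K9me1 75 nM, 30 min RT; compound added, 30 min RT; streptavidin donor/Ni-chelate acceptor beads 10 ug/mL each final, 30 min RT dark; AlphaScreen read.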
JMJD2A Tudor: JMJD2A Tudor domain (human) inhibition | O75164 | 390,000 compounds, 4.4% hits | Potency, µM (series often up to 114 µM), inactives show top-dose activity change, negative = inhibition, hits mostly inhibitors | AlphaScreen JMJD2A-Tudor / H3K4me3 peptide binding; also: % is scaled to controls: 0 for no effect and ±100 for the full control effect; nearly all actives have a fitted effect of over 50% in size
HP1b chromo inh: inhibitors of HP1-beta chromodomain binding to methylated histone tails; P83916; AlphaScreen HP1-beta / biotin-H3K9me3 peptide binding; Potency, µM (series often up to 114 µM), without a hit: top-dose activity change, negative = inhibition, actives largely listed as inhibitors; 390,000 compounds, 0.56% hits; AID 540317; also: nearly all actives have a fitted effect of over 70% in size
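HP1-beta protein (50 nM final) preincubated 30 min at room temperature with biotinylated H3(1-18)K9me3 peptide (50 nM) in PBS pH 7.4, 0.01% Tween-20, then compound added for 30 min. AlphaScreen streptavidin donor/nickel chelate acceptor beads (10 ug/mL final), 30 min dark, luminescence read.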
BAZ2B block: blocks human BAZ2B. Potency, µM (doses to about 114 µM), without a hit: top-dose activity change, negative = inhibition, actives largely listed as inhibitors. Q9UIF8. AlphaScreen BAZ2B-H3K14Ac peptide displacement. 360,000 compounds, 4.4% hits; also: % is scaled to controls: 0 for no effect and ±100 for the full control effect; nearly all actives have a fitted effect of over 60% in size
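Complex of BAZ2B and biotin-H3K14Ac (50 nM apiece) forms over 30 min at RT, then faces library compounds up to 110 uM for another 30 min; AlphaScreen beads added, 20 min dark incubation, luminescence read.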
* marks the source's active call; other numbers are inactive results; ! = not confirmed by another sample; [ ] = dose if it differs, or a comment. Calls follow the shape of the dose curve; as a rule, active = well fitted inhibition curve with a large enough effect; inconclusive = small, poorly fitted or top-dose-only effect; inactive = no such curve, though single readings can be large or run the other way. Potency is read from the fitted curve at half-maximal effect.

How did O=C(CN1CCCc2ccccc21)N/N=C/c1ccccc1 do in these assays?
G9a inh: 44.7µM*; L3MBTL1 inh: -18.3%; JMJD2A Tudor: -32.1%; HP1b chromo inh: 6.8%; BAZ2B block: inconclusive

How did O=C(c1cc2ccc3cccnc3c2[nH]1)N1CCN(c2ccccc2)CC1 do in these assays?
G9a inh: -47.8%[59 µM]; JMJD2A Tudor: inconclusive; HP1b chromo inh: -13.7%; BAZ2B block: -24.0%[57.1 µM]

How did COc1cccc(C(=O)NCCS(=O)(=O)N2CCCCCC2)c1 do in these assays?
G9a inh: inconclusive; L3MBTL1 inh: 9.0%; JMJD2A Tudor: -12.9%; HP1b chromo inh: 14.6%; BAZ2B block: -3.1%

What do the screens show for `NC(=O)c1cc([N+](=O)[O-])c(Cl)cc1NCc1ccccn1`?
G9a inh: 10.6%[2.33 µM]; L3MBTL1 inh: -3.3%; JMJD2A Tudor: 56.2µM*; HP1b chromo inh: 9.9%; BAZ2B block: 79.4µM*

Results for COc1ccc(CC(=O)OCC(=O)NCc2ccc(C)cc2)cc1OC ?
L3MBTL1 inh: -5.3%; JMJD2A Tudor: -10.3%; HP1b chromo inh: 27.8%

How did CCc1c(C)sc(NC(=O)Cn2nc(C(F)(F)F)c3c2CCCC3)c1C#N do in these assays?
G9a inh: 14.1µM*; L3MBTL1 inh: -3.2%; JMJD2A Tudor: 4.2%; HP1b chromo inh: -9.7%; BAZ2B block: 10.4%

How did Cc1c(NC(=O)Nc2ccc(C#N)cc2)c(=O)n(-c2ccccc2)n1C do in these assays?
G9a inh: -3.7%; JMJD2A Tudor: -15.1%; HP1b chromo inh: 14.7%; BAZ2B block: 14.6%

How did O=[N+]([O-])c1ccc(N2CCCC2)cc1N1CCCC1 do in these assays?
G9a inh: -1.4%[12.7 µM]; L3MBTL1 inh: inconclusive; JMJD2A Tudor: 44.7µM*; HP1b chromo inh: 15.8µM*; BAZ2B block: 25.1µM*

What do the screens show for `COc1ccc(-c2ccc(NCCN3CCOCC3)nn2)cc1OC`?
L3MBTL1 inh: 9.2%; JMJD2A Tudor: -8.6%; HP1b chromo inh: 30.4%; BAZ2B block: 7.3%

Results for CCN(C(=O)c1oc2ccc(S(=O)(=O)N3CCCCCC3)cc2c1C)c1ccccc1 ?
G9a inh: -5.9%[59 µM]; JMJD2A Tudor: -15.6%; HP1b chromo inh: 67.1%; BAZ2B block: 24.0%

How did Cc1cccc(NC(=S)NNC(=O)CCn2nc(C)c([N+](=O)[O-])c2C)c1 do in these assays?
G9a inh: inconclusive; L3MBTL1 inh: -17.6%; JMJD2A Tudor: -9.0%; HP1b chromo inh: 6.4%; BAZ2B block: 1.9%

What do the screens show for `O=C(CN1C(=O)S/C(=C\c2ccc(O)c([N+](=O)[O-])c2)C1=O)Nc1ccc(N2CCOCC2)cc1`?
G9a inh: -3.5%[0.501 µM]; JMJD2A Tudor: 56.2µM*; HP1b chromo inh: inconclusive; BAZ2B block: 44.7µM*

Results for CCOCCN1CCN(C(=O)CN2CCCC2=O)CC1 ?
G9a inh: 7.94µM*; L3MBTL1 inh: 5.4%; JMJD2A Tudor: inconclusive; HP1b chromo inh: 8.2%; BAZ2B block: 89.1µM*

How did CCOc1cc(CNC(=O)c2ccc3nc(C(C)C)oc3c2)cc(OCC)c1OCC do in these assays?
G9a inh: -1.9%[59 µM]; JMJD2A Tudor: 2.9%; HP1b chromo inh: 24.4%[57 µM]; BAZ2B block: 3.6%

How did COc1cc(C(=O)OCC(=O)N2CCC(Cc3ccccc3)CC2)cc(OC)c1OC do in these assays?
G9a inh: 8.91µM*; L3MBTL1 inh: -0.6%; JMJD2A Tudor: -2.1%; HP1b chromo inh: 40.4%; BAZ2B block: 6.1%

Results for CN(C)/C=N/C(=S)Nc1ccccc1Cl ?
G9a inh: inconclusive; L3MBTL1 inh: -19.5%; JMJD2A Tudor: -10.4%; HP1b chromo inh: 16.2%; BAZ2B block: 13.0%

How did CCS(=O)(=O)c1ccc(O)c(NC(=O)c2cc(OC)c(OC)c(OC)c2)c1 do in these assays?
G9a inh: -7.7%[59 µM]; L3MBTL1 inh: -0.5%; JMJD2A Tudor: -1.3%; HP1b chromo inh: 27.8%; BAZ2B block: 4.9%

What do the screens show for `Cc1nc(N)sc1C(=O)Nc1ccccc1`?
G9a inh: 50.1µM*; L3MBTL1 inh: 6.7%; JMJD2A Tudor: inconclusive; HP1b chromo inh: 23.8%; BAZ2B block: -28.9%

What do the screens show for `NC(=O)C1CCCCc2c1[nH]c1ccc(Cl)cc21` (stereo unspecified)?
G9a inh: -16.0%; JMJD2A Tudor: inconclusive; HP1b chromo inh: 5.5%; BAZ2B block: -12.8%

Screens (PubChem BioAssay)
